Measured values as given in PubChem BioAssay (NCI).
The panel holds about 83,000 compounds, 20% with a hit somewhere; the sample as a whole holds those more often.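 Cell lines were cultured in 96-well plates, exposed to a single compound concentration, and assessed for percent growth 48 hours later.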 Unmarked numbers belong to inactive results. Active and inactive are the calls of the source. Rule for the calls: active = growth percent below 10; inactive = the rest.

System: HL-60(TB) leukemia
Experiment: NCI-60 one-dose screen, 48 h (100 = growth as untreated, 0 = no growth, -100 = all killed)
Details: 10 µM unless noted

Structure (SMILES) | growth
Cc1cc(Br)ccc1-n1cc(C#N)c(N)c1C(=O)c1ccc(Br)cc1 | 110%
COc1cc(/C=C/C(=O)c2ccc(C)cc2)ccc1Oc1nc(NCCO)nc(N2CCOCC2)n1 | -26.7% (active)
CCN1C(=O)N(CC)C2C1NN=C1SC(c3ccccc3)=CC(=O)N12 (stereo unspecified) | -2.48% (active)
Cc1cc(C(=O)Nc2ccc(SC#N)cc2)c(C)o1 | 47.7%
N#Cc1ccc(C(=O)CSc2nc(Nc3ccc(S(N)(=O)=O)cc3)c3ccccc3n2)cc1 | 105%
Cc1ccc(-n2c(/C=C3\C(=O)Nc4ccccc43)ccc2CO)cc1 | 25.4%
NC(N)=Nc1ccc(Oc2cccc(NC(N)=Nc3ccc(Cl)c(C(F)(F)F)c3)c2)cc1 | 27.8%
Oc1ccc(CSc2nnc(-c3ccc(Oc4ccccc4)cc3)o2)c2cccnc12 | 19.1%
CC(C)(C)c1ccc(C(=O)Nc2nc3ccc(O)cc3s2)cc1 | 24.8%
CCOC(=O)C1=C(C)NC(C)=C(C(=O)OCc2ccccc2)C1c1cccc(C#N)c1 (stereo unspecified) | 16.1%
Cc1c(NC(=O)CSc2nc3sc4c(c3c(=O)n2-c2ccc(Cl)cc2)CCCC4)c(=O)n(-c2ccccc2)n1C | 80%
CS(=O)(=O)c1ccc(-n2cc(/C=N/O)c(-c3ccccc3)n2)cc1 | -45.8% (active)
C=C(C)[C@@H]1CC[C@]2(COCCCNCCC#N)CC[C@]3(C)[C@H](CC[C@@H]4[C@@]5(C)CC[C@H](OCCCNCCC#N)C(C)(C)[C@@H]5CC[C@]43C)[C@@H]12 | 0.0603% (active)
C[C@H]1[C@H](C)CC[C@]2(COC(=O)c3cccnc3)CC[C@]3(C)C(=CC[C@@H]4[C@@]5(C)CCCNC(C)(C)[C@@H]5CC[C@]43C)[C@H]12 | 23.9%
COc1ccc([C@@H]2[C@@H](O)C(=O)N2c2cc(OC)c(OC)c(OC)c2)cc1F | -15.8% (active)
CN1C(=O)N(C)C2Nn3c(s/c(=C\c4ccccn4)c3=O)=NC21 (stereo unspecified) | 110%
COc1cc2oc(-c3cccc(NC(=O)c4cc(N)ccc4Cl)c3)cc(=O)c2c(OC)c1OC | 99.7%
C#C[C@]1(O)CC[C@H]2[C@@H]3CC=C4c5sc(Nc6cccc(Cl)n6)nc5CC[C@]4(C)[C@H]3CC[C@@]21C | -15.6% (active)
N#Cc1cnc2ccc(-c3cnc4n[nH]nc4c3)cc2c1N1CCc2cc(F)c(Cl)cc21 | 20.2%
COc1ccc(/C=N/NC(=O)CSc2nc(-c3cnccn3)cc(-c3cccs3)c2C#N)cc1OC | 101%
Cc1[nH]c(C(=O)Nc2ccccc2OCc2cccc(C(=O)NCCN)c2)cc1Cl | 89.6%
COc1cc(/C=C/C(=O)c2ccc(NC(=O)CSc3nnc(-c4ccc5nc(-c6ccccc6)[nH]c5c4)o3)cc2)cc(OC)c1OC | 69%
O=C(CNc1nc(-c2cccc([N+](=O)[O-])c2)cs1)Nc1cccc(Cl)c1 | 105%
O=c1[nH]c2cc(Cl)ccc2n1C1CCN(c2ccc3nnc(Cl)n3n2)CC1 | 93.1%
CN(C)CCCOc1c2ccc(Cl)cc2nc2c1oc1ccccc12 | -19.3% (active)
Cc1cccc(NC(c2cc3cccc4ccc5cccc2c5c43)c2nnnn2C(C)(C)C)c1C (stereo unspecified) | 91.9%
